An excerpt weighted towards active compounds, which were near 18% of everything screened.
Gal4-VP16 FLuc – counter-screen for ROR gamma inhibitors: Gal4-VP16 reporter. 3.5% of 310,000 active. Potency, µM (highest dose often 53.6 µM), for inactives: at the highest dose activity, negative = inhibition, most hits filed as inhibitors. Drosophila S2 Gal4-VP16 UAS-luciferase, luminescence, 20 h. AID 2546;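 further: Gal4-VP16 expression switched on by copper sulfate through the metallothionein promoter; potency means the concentration at half of the fitted maximal effect; nearly all actives have a fitted effect of over 50% in size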
TDP1 cell CPT – DT40-hTDP1 cell growth loss with CPT | chicken DT40 Tdp1-/-;hTDP1 cells + 20 nM CPT, ATP luminescence, 48 h | AID 686979 | 12% of 420,000 active | Potency, µM (doses to about 46.2 µM), for inactives: top-dose activity change, negative = growth inhibition, usual class: inhibitors; further: potency means the concentration at half of the fitted maximal effect; nearly all actives have a fitted effect of over 55% in size
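Chicken DT40 Tdp1-/- cells stably complemented with human TDP1 were seeded at 400 cells/well in medium containing 20 nM camptothecin, exposed to pin-transferred compounds, and grown at 37 °C for at least 48 hr. Viability was read as ATP luminescence.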
IL-1B inflam inh – inhibitors of inflammasome signaling (IL-1 beta secretion) | THP-1 LPS/ATP IL-1B secretion, AlphaLISA, 16 h; stronger effect = lower value | activity change, % at 57.5 µM | 4.7% of 360,000 active; in the data active means activity change below about -50%; inconclusive means mostly about -30% to -49%
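Secreted IL-1B measured by AlphaLISA bead assay after 16 h compound exposure of THP-1 cells; compounds (final up to 57.5 uM) added 1 h before LPS (250 ng/mL) and ATP (1.25 mM) stimulation; lower signal means less secretion.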
DT40 TDP1 no CPT – qHTS for Inhibitors of human tyrosyl-DNA phosphodiesterase 1 (TDP1): qHTS in cells in absence of CPT. Potency, µM (series often up to 46.2 µM), for inactives: at the top dose activity change, negative = growth inhibition, hits mostly inhibitors. 15% of 420,000 active. DT40 Tdp1-/- hTDP1 cells, no CPT, ATP luminescence, 48 h; further: potency means the concentration at half of the fitted maximal effect; nearly all actives have a fitted effect of over 55% in size
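Growth of hTDP1-complemented DT40 Tdp1-knockout cells is measured by ATP luminescence after at least 48 hr compound exposure at 37 °C, with DMSO substituting for the 20 nM CPT used in the parallel screen.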
LDHA inh – blocks human lactate dehydrogenase A; P00338; purified LDHA, NADH/diaphorase-resazurin fluorescence; stronger effect = lower value; 0.15% of 480,000 active; AID 1347041; activity change, % (values are at about 110 or 230 µM); in the data active means activity change below about -30%; inconclusive means mostly about -25% to -30%;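 further: plate controls were DMSO wells for no effect and wells without enzyme for full effect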
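Resorufin fluorescence (ex540/em590), read at 0 and 20 min after diaphorase/resazurin addition, reports the NADH left after a 5 min room-temperature reaction of 2 nM human LDH5 with 0.06 mM NADH and 0.2 mM pyruvate.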
RORg inh – blocks mouse ROR gamma transcriptional activity | Drosophila S2 Gal4-RORgamma UAS-luciferase reporter, 20 h | Potency, µM (highest dose often 53.6 µM), without a hit: at the top dose activity change, negative = inhibition, usual class: inhibitors | 5.4% of 310,000 active | AID 2551; further: potency means the concentration at half of the fitted maximal effect; nearly all actives have a fitted effect of over 60% in size
Target sequence (P51450 whole entry, looked up, the tested form may be a part): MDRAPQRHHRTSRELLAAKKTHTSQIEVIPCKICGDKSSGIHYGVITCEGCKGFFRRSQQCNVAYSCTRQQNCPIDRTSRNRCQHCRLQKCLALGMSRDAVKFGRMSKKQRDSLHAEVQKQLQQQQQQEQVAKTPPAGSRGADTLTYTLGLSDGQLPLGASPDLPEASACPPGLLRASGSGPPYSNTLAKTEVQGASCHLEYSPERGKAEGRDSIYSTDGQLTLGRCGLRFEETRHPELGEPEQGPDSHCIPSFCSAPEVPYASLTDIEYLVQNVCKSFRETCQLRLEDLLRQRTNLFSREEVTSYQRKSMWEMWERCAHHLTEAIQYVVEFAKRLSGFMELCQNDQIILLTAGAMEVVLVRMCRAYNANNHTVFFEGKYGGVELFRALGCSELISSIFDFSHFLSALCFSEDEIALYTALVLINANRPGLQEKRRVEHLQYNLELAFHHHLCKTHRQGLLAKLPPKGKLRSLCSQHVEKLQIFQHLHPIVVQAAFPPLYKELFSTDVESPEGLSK
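Stable Schneider cell line, Gal4 DNA-binding domain fused to ROR gamma, UAS-luciferase. Cmpd 1 hr RT → CuSO4 700 uM final → 20 hr RT → luciferase reagent 10 min → luminescence.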
Numbers without * were called inactive; i = inactive; ? = inconclusive; · = no result given; [ ] = remark or other dose. Unless noted, the call rests on the fitted dose curve; in most records, active means well fitted curve in the direction sought with a large enough effect; inconclusive means small, poorly fitted or top-dose-only effect, or another doubt; inactive means no such curve, though single readings can be large; an effect the other way counts as inactive or inconclusive. Unless noted, on the % scale 0 is the no-effect control and ±100 the full control effect.

SMILES	Gal4-VP16 FLuc	TDP1 cell CPT	IL-1B inflam inh	DT40 TDP1 no CPT	LDHA inh	RORg inh
COc1cc2nc(N3CCNCC3)nc(N)c2cc1OC	-7%	-88%	22	-107%	0	7%
O=Cc1cnc2ccccc2c1-c1ccccc1	-3%	?	33	23µM*	-3	17%
CS(=O)(=O)N1CCCc2cc(C(=O)Nc3cccc(-c4nnc5n4CCCCC5)c3)ccc21	·	·	·	·	-6	·
O=[N+]([O-])c1ccc(C=NNC(=S)Nc2ccc(F)cc2)cc1	·	1.5µM*	0	2.9µM*	-2	·
CC(=O)c1ccc(OCc2cc(C(=O)N(C)Cc3ccon3)no2)cc1	9%	-24%	4	-27%	-4	22%
O=C(Nc1ccc(Cl)c(C(F)(F)F)c1)c1ccc(F)cc1	·	·	·	·	14	·
CC(C)(C)c1ccc(C(=O)Nc2cccc(C(=O)N3CCOCC3)c2)cc1	?	15µM*	-5	?	0	-25%
CC(C)COc1ccc(C(=O)OCC[N+]2(C)CCOCC2)cc1	·	·	·	·	6	·
CCOC(=O)c1sc2nc(CN(C)Cc3ccccc3)[nH]c(=O)c2c1C	·	·	·	·	2	·
CC(=O)Oc1c(Cl)cc(N(C(C)=O)S(=O)(=O)c2ccccc2)c2ccccc12	·	10µM*	186	4.6µM*	2	·
COc1ccc(NC(=O)COc2ccc(/C=C/c3cc[n+](C)cc3)cc2OC)cc1	-2%	?	-54*	23µM*	-1	-34%
COc1ccc2cc(CNC(=O)CNC(=O)c3ccc(C(F)(F)F)cc3)ccc2c1	·	·	·	·	0	·
O=S(=O)(c1cccc2nsnc12)N1CCCC1c1ccc(Cl)cc1 (configuration not stated)	·	·	·	·	-3	·
CC1(C)CC(=O)C/C(=N/NC(=O)CCc2ccccc2)C1	·	·	·	·	0	·
CCN(CC)C(=O)c1sc2c(c1C)c(=O)n(Cc1ccccc1)c(=O)n2Cc1c(C)cc(C)cc1C	·	?	·	21µM*	1	·
O=C(NCC1CCCCC1)c1cc(-c2cc(F)ccc2OCC2CCCO2)n[nH]1 (configuration not stated)	·	18µM*	-56*	?	-4	·
COc1ccc(NC(=O)CSc2nnc(C3CC3)n2N)cc1	-8%	9%	2	-3%	-4	-12%
O=C(Nc1ccccc1O)c1csc(NC2CC2)n1	·	·	·	·	0	·
CSCCNC(=O)C1(C)CCN1C(=O)c1ccc(C(C)(C)C)cc1 (configuration not stated)	·	18µM*	31	15µM*	-2	·
COc1ccc(CCn2c(=S)[nH]c3cc(C(=O)N4CCOCC4)ccc3c2=O)cc1OC	-6%[10 µM]	?	42	18µM*	-7	-3%
Cc1ccc(Cl)cc1N1CCN(C(=O)CCS(=O)(=O)c2cccc3nsnc23)CC1	·	·	·	·	-6	·
CC(C)N(Cc1ccccc1)C(=O)Cn1ncc2c3ccccc3n(Cc3ccccc3)c2c1=O	·	?	·	18µM*	4	·
Cc1cccc(NC(=O)c2nc[nH]c2C(=O)NCCCCCNC(=O)OC(C)(C)C)c1	·	15µM*	-75*	16µM*	4	·
COc1ccc(C(CNC(=O)c2n[nH]c(=O)c3ccccc23)N(C)C)cc1 (configuration not stated)	·	·	·	·	7	·
CCN(CC)c1ccc(S(=O)(=O)N2CCOCC2)cc1NC(=O)COC(=O)/C=C/c1ccc(O)c(OC)c1	·	?	-1	21µM*	2	·
SMILES	Gal4-VP16 FLuc	TDP1 cell CPT	IL-1B inflam inh	DT40 TDP1 no CPT	LDHA inh	RORg inh
COc1ccc(Cl)cc1NC(=O)CN(C)C(=O)c1cccc(-n2cnnn2)c1	·	-20%	-11	0%	-11	·
Fc1cccc(F)c1/C=N/NC(=S)Nc1cccnc1	3.5µM*	?	-7	-11%	-5	1.3µM*
CNC(=S)N/N=C(\C)c1ccc(C)c(C)c1	5µM*	2.6µM*	-7	3.3µM*	0	1.8µM*
COc1ccc(/C=C2/CCCC(CN(C)C)C2=O)cc1 (configuration not stated)	·	0.52µM*	-72*	0.58µM*	0	·
CCN1CCN(c2ncnc3scc(-c4ccc(C)cc4)c23)CC1	13%	?	-15	?	2	11%
COc1ccc(OC)c(S(=O)(=O)NCCc2csc(-c3cccnc3)n2)c1	-3%	-7%	-2	-14%	-1	5%
Cc1[nH]nc2c1C(c1ccoc1)C(C#N)=C(N)O2 (configuration not stated)	0%	10%	?	-1%	8	38%
Cc1ccc(-c2cc(C(=O)N3CCN(c4ncccn4)CC3)c3cc(Br)ccc3n2)o1	?	4.1µM*	-6	8.2µM*	7	-24%
Cc1cc(C(=O)N2CCN(c3ncccn3)CC2)c(C)o1	-1%[0.365 µM]	13µM*	-11	23µM*	-3	22µM*
c1ccc2sc(-c3cc(NCCN4CCOCC4)nc4ccccc34)nc2c1	·	·	·	·	14	·
COc1ccc(-c2noc(=O)n2CC(=O)N2CCC(Cc3ccccc3)CC2)cc1	?	?	-5	23µM*	-8	?
CCc1ccc(-c2cc3c(=O)n(CC(=O)NCCCN4CCN(CC)CC4)nc(C)n3n2)cc1	6%	18µM*	?	?	-7	14%
N#CC(c1nc2ccccc2nc1N1CCCCC1)S(=O)(=O)c1cccc(Cl)c1 (configuration not stated)	·	·	·	·	9	·
CCCCN1C(=O)C2(/C(=C(\O)c3ccc(OC)cc3)C(=O)C(=O)N2CCOC)c2ccccc21 (configuration not stated)	·	·	·	·	-7	·
COc1cc(CC(=O)OCc2c(F)cccc2Cl)cc(OC)c1OC	·	·	·	·	1	·
O=C(O)CN1C(=O)/C(=C\c2cn(-c3ccccc3)nc2-c2ccccc2)SC1=S	-5%	-27%	11	-18%	-12	-20%
Cc1ccccc1OCC(=O)Nc1ccccc1C(=O)NC1CC1	·	?	-5	21µM*	-3	·
Cc1ccc2nc(N/N=C\c3ccc([N+](=O)[O-])o3)nc(-c3ccccc3)c2c1	1%	23µM*	-59*	?	-1	10µM*
